Data on 60 compounds can be found in the antibiotic and cytotoxicity screens of Wong et al. (2023).

The whole screen tested about 39,000 compounds, of which about 3,300 (8.5%) were called active. The entries come from a sample that favours actives as a whole.

This experiment relates to HepG2. Description: cytotoxicity call (relative viability < 0.9). Particulars: 10 µM.
Turning to `C[C@H](CO)N1C[C@H](C)[C@H](CN(C)Cc2ccc3c(c2)OCCN3C)OCc2cnnn2CCCC1=O`, the cytotoxicity call is “inactive”.

With `CC(C)N1C[C@H](C)[C@@H](CN(C)Cc2ccc(Oc3ccccc3)cc2)Oc2c(NC(=O)c3cccnc3)cccc2C1=O`, the cytotoxicity call was “inactive”.

Regarding `N[C@H](C(=O)O)c1ccc(C(=O)O)c(O)c1`, the cytotoxicity call was “inactive”.

`C[C@@H]1CN([C@@H](C)CO)S(=O)(=O)c2ccc(C3=CCCCC3)cc2O[C@@H]1CN(C)Cc1cncnc1`: the cytotoxicity call was “inactive”.

For the compound `CC(=O)c1cc2c(cc1O)OC(C)(C)C=C2`, the cytotoxicity call was “inactive”.

Regarding `C[C@H]1O[C@@H](OC[C@H]2O[C@@H](Oc3c(-c4ccc(O)c(O)c4)oc4cc(O)cc(O)c4c3=O)[C@@H](O)[C@@H](O)[C@@H]2O)[C@@H](O)[C@@H](O)[C@@H]1O`, the cytotoxicity call was “inactive”.

Turning to `C[C@@H]1CN([C@H](C)CO)C(=O)c2c(c3ccccc3n2C)-c2ccccc2CO[C@@H]1CN(C)Cc1ccc(Oc2ccccc2)cc1`, the cytotoxicity call was “inactive”.

Regarding `C[C@@H]1CCCCO[C@@H](CN(C)Cc2ccc(Cl)c(Cl)c2)[C@H](C)CN([C@@H](C)CO)C(=O)c2cc(NC(=O)Nc3ccc(F)cc3)ccc2O1`, the cytotoxicity call is “inactive”.

Regarding `C[C@H]1CCCCO[C@H](CN(C)Cc2ccc3c(c2)OCO3)[C@@H](C)CN([C@@H](C)CO)C(=O)c2cc(NC(=O)CCC(F)(F)F)ccc2O1`, the cytotoxicity call was “inactive”.

In the case of `C[C@@H]1CCCCO[C@H](CN(C)CC2CC2)[C@H](C)CN([C@@H](C)CO)C(=O)c2cc(NC(=O)Nc3cccc4ccccc34)ccc2O1`, the cytotoxicity call was “inactive”.

On to `C[C@@H]1CN([C@H](C)CO)C(=O)c2cccc(NC(=O)Nc3cccc4ccccc34)c2O[C@@H]1CN(C)S(=O)(=O)c1cccs1`, for which the cytotoxicity call is “active”.

As for `C[C@@H]1CN([C@@H](C)CO)C(=O)c2cc(C#Cc3ccccc3)cnc2O[C@@H]1CN(C)C(=O)CCN1CCCCC1`, the cytotoxicity call is “inactive”.

For `O=C1C=CC(=O)N1c1ccc(O)cc1`, the cytotoxicity call was “active”.

Consider `O=C(N[C@H](c1ccc(Cl)cc1)c1ccccn1)C1CCN(CCOc2ccc(Cl)cc2Cl)CC1`, for which the cytotoxicity call was “inactive”.

As for `C=CCN(C#N)c1nc(N(C)C)nc(N(C)C)n1`, the cytotoxicity call is “inactive”.

`C[C@H]1CN([C@@H](C)CO)C(=O)c2cccc(NC(=O)Nc3ccc(F)cc3)c2O[C@@H]1CN(C)Cc1ccc(-c2ccccc2)cc1`: the cytotoxicity call was “inactive”.

In the case of `Cc1ccc(S(=O)(=O)Nc2ccc3c(c2)C(=O)N([C@H](C)CO)C[C@@H](C)[C@H](CN(C)C(=O)C2CCCCC2)OCCCC[C@@H](C)O3)cc1`, the cytotoxicity call was “inactive”.

For `C[C@H]1CCCCO[C@@H](CN(C)Cc2ccc(C(F)(F)F)cc2)[C@@H](C)CN([C@@H](C)CO)C(=O)c2cc(NC(=O)CCC(F)(F)F)ccc2O1`, the cytotoxicity call was “active”.

In the case of `CC1C(=O)OC2C1CCC1(C)CCC(=O)C(C)C21` (stereo not given), the cytotoxicity call is “inactive”.

On to `C[C@@H]1CN([C@H](C)CO)C(=O)c2c(c3ccccc3n2C)-c2ccccc2CO[C@H]1CN(C)Cc1ccc(Cl)c(Cl)c1`, for which the cytotoxicity call was “inactive”.

Consider `CC1CC(OC(=O)c2ccccc2O)CC(C)(C)C1` (stereo not given), for which the cytotoxicity call was “active”.

As to `C[C@@H]1CCCCO[C@H](CN(C)Cc2ccc(Cl)c(Cl)c2)[C@@H](C)CN([C@H](C)CO)C(=O)c2cc(NC(=O)Nc3ccc(F)cc3)ccc2O1`, the cytotoxicity call was “active”.

Regarding `C[C@@H]1CN([C@@H](C)CO)C(=O)c2cc(Br)cnc2O[C@@H]1CN(C)S(=O)(=O)c1ccc(F)cc1`, the cytotoxicity call was “inactive”.

Regarding `C[C@@H]1CN([C@@H](C)CO)C(=O)Cc2cc(NC(=O)C3CC3)ccc2O[C@@H]1CN(C)S(=O)(=O)c1ccccc1`, the cytotoxicity call is “inactive”.

In the case of `C[C@H](CO)N1C[C@H](C)[C@H](CN(C)Cc2ccc(Cl)c(Cl)c2)Oc2c(NC(=O)Nc3ccc(F)cc3)cccc2C1=O`, the cytotoxicity call was “inactive”.

Regarding `COc1ccccc1O`, the cytotoxicity call was “inactive”.

Consider `Nc1nnc(N)c2ccccc12`, for which the cytotoxicity call is “inactive”.

For `C[C@@H]1CN([C@H](C)CO)C(=O)c2cccc(NC(=O)CCCCCC(=O)Nc3ccccc3N)c2O[C@@H]1CN(C)C(=O)Nc1ccc(C(F)(F)F)cc1`, the cytotoxicity call was “inactive”.

Consider `O=C(N[C@@H]1CC[C@H](CCNS(=O)(=O)c2ccc(F)cc2)O[C@H]1CO)C1CC1`, for which the cytotoxicity call was “inactive”.

For `COc1cccc(S(=O)(=O)Nc2ccc3c(c2)C(=O)N(C)C[C@@H](OC)[C@@H](C)CN(C(=O)Cc2cccnc2)[C@@H](C)CO3)c1`, the cytotoxicity call was “inactive”.

Consider `CC(C)NC(=O)Nc1ccc2c(c1)C(=O)N([C@@H](C)CO)C[C@H](C)[C@@H](CN(C)Cc1ccc(C(F)(F)F)cc1)OCCCC[C@H](C)O2`, for which the cytotoxicity call is “active”.

Turning to `CC(C)(C)[S@@](=O)N1Cc2cc(C(=O)N3CCCCC3)nc(-c3cccc(-c4cccc(C#N)c4)c3)c2[C@H]1CCO`, the cytotoxicity call is “inactive”.

As for `Cc1ccc(S(=O)(=O)Nc2ccc3c(c2)CC(=O)N([C@H](C)CO)C[C@@H](C)[C@H](CN(C)C(=O)Nc2cccc4ccccc24)O3)cc1`, the cytotoxicity call is “inactive”.

For the compound `C[C@H]1CN([C@@H](C)CO)C(=O)c2cccc(NC(=O)Nc3cccc4ccccc34)c2O[C@H]1CN(C)S(=O)(=O)c1ccc(F)cc1`, the cytotoxicity call was “inactive”.

Turning to `C[C@@H]1CN([C@H](C)CO)C(=O)Cc2cc(NC(=O)Cc3ccccc3)ccc2O[C@@H]1CN(C)Cc1ccc(C(F)(F)F)cc1`, the cytotoxicity call was “active”.

As to `C[C@@H]1CN([C@H](C)CO)C(=O)Cc2cc(NC(=O)Cc3cn(C)c4ccccc34)ccc2O[C@H]1CN(C)Cc1ccc(C(F)(F)F)cc1`, the cytotoxicity call is “inactive”.

Consider `C[C@H]1CN([C@@H](C)CO)C(=O)c2cc(NS(=O)(=O)c3ccc(Cl)cc3)ccc2O[C@H]1CN(C)Cc1ccc(C(=O)Nc2ccccc2N)cc1`, for which the cytotoxicity call is “inactive”.

Take `CC[C@@H]1OC(=O)C[C@@H](O)[C@H](C)[C@@H](O[C@@H]2O[C@H](C)[C@@H](O)[C@H](N(C)C)[C@H]2O)[C@@H](CCN2C[C@H](C)C[C@H](C)C2)C[C@@H](C)C(=O)/C=C/C(C)=C\[C@@H]1CO[C@@H]1O[C@H](C)[C@@H](O)[C@@H](OC)[C@H]1OC`: the cytotoxicity call was “inactive”.

As to `COc1ccc(NC(=O)Nc2ccc3c(c2)CC(=O)N([C@H](C)CO)C[C@H](C)[C@@H](CN(C)Cc2ccc(C(=O)Nc4ccccc4N)cc2)O3)cc1`, the cytotoxicity call was “inactive”.

With `COc1ccc(S(=O)(=O)Nc2ccc3c(c2)CC(=O)N([C@H](C)CO)C[C@H](C)[C@H](CN(C)S(=O)(=O)c2ccc(C)cc2)O3)cc1`, the cytotoxicity call was “inactive”.

With `C[C@@H]1CN([C@@H](C)CO)C(=O)c2cc(NC(=O)CCCCCC(=O)Nc3ccccc3N)ccc2O[C@H]1CN(C)CC1CCCCC1`, the cytotoxicity call was “inactive”.

Turning to `C[C@H]1CN([C@@H](C)CO)C(=O)c2ccccc2-c2ccccc2CO[C@H]1CN(C)C(=O)Nc1cccc(C(F)(F)F)c1`, the cytotoxicity call is “inactive”.

As for `C[C@H]1CN([C@@H](C)CO)C(=O)Cc2cc(NC(=O)Nc3ccc(C(F)(F)F)cc3)ccc2O[C@H]1CN(C)Cc1ccc(C(=O)Nc2ccccc2N)cc1`, the cytotoxicity call was “active”.

Consider `C[C@H]1CCCCO[C@@H](CN(C)Cc2ccc(C(F)(F)F)cc2)[C@@H](C)CN([C@@H](C)CO)C(=O)c2cc(NC(=O)Nc3ccc(C(F)(F)F)cc3)ccc2O1`, for which the cytotoxicity call is “active”.

In the case of `COc1ccccc1C#Cc1ccc2c(c1)O[C@H](CN(C)Cc1ccncc1)[C@@H](C)CN([C@@H](C)CO)S2(=O)=O`, the cytotoxicity call was “active”.

For the compound `COc1cc(F)c(C(C)C)cc1-c1ccc(C(F)(F)F)cc1CN1C(=O)O[C@H](c2cc(C(F)(F)F)cc(C(F)(F)F)c2)[C@@H]1C`, the cytotoxicity call was “inactive”.

In the case of `COc1cccc(S(=O)(=O)Nc2ccc3c(c2)OC[C@H](C)N(C(=O)Cc2cccnc2)C[C@H](C)[C@@H](OC)CN(C)C3=O)c1`, the cytotoxicity call is “inactive”.

Consider `C[C@H]1CN([C@@H](C)CO)C(=O)c2cccc(NC(=O)NC3CCCCC3)c2O[C@H]1CN(C)C(=O)Nc1ccc(C(F)(F)F)cc1`, for which the cytotoxicity call is “active”.

As for `C[C@@H]1CN([C@H](C)CO)C(=O)c2cc(NC(=O)CCC(F)(F)F)ccc2O[C@@H]1CN(C)C(=O)Nc1ccc(C(F)(F)F)cc1`, the cytotoxicity call was “inactive”.

Take `CC(=O)N1CCCC(=O)CC1`: the cytotoxicity call was “inactive”.

For the compound `CC(=O)OC[C@@H](OC(C)=O)[C@H](OC(C)=O)[C@H](OC(C)=O)[C@H](OC(C)=O)[C@@H](COC(C)=O)OC(C)=O`, the cytotoxicity call was “inactive”.

With `O=c1c(O)c(-c2ccccc2)oc2cc(O)ccc12`, the cytotoxicity call is “inactive”.

`C[C@H](CO)N1C[C@H](C)[C@@H](CN(C)Cc2ccc(-c3ccccc3)cc2)Oc2ccc(NS(=O)(=O)c3ccc(F)cc3)cc2C1=O`: the cytotoxicity call is “active”.

`O=C(C[C@H]1C[C@@H]2c3cc(NS(=O)(=O)c4ccc(F)cc4)ccc3O[C@@H]2[C@H](CO)O1)NCc1ccccc1`: the cytotoxicity call is “inactive”.

In the case of `CNc1[nH]cnc(=S)c1N`, the cytotoxicity call is “inactive”.

On to `C[C@@H]1CN([C@@H](C)CO)C(=O)c2cc(NC(=O)CCN3CCOCC3)ccc2O[C@@H]1CN(C)S(=O)(=O)c1ccc(Cl)cc1`, for which the cytotoxicity call was “inactive”.

With `O=S(=O)(NCCCN(CCCc1ccccc1)CCCc1ccccc1)c1cccc2cnccc12`, the cytotoxicity call is “inactive”.

On to `Cc1noc(C)c1NC(=O)N(C)C[C@@H]1OCCCC[C@H](C)Oc2ccc(NS(=O)(=O)c3ccccc3)cc2C(=O)N([C@@H](C)CO)C[C@H]1C`, for which the cytotoxicity call is “inactive”.

`O=C1c2ccccc2[C@](Cc2ccccc2I)(C(=O)O)[C@H](c2ccc(CO)cc2)N1C1CCCCC1`: the cytotoxicity call is “inactive”.

Regarding `C[C@@H]1CCCCO[C@H](CN(C)S(=O)(=O)c2cn(C)cn2)[C@@H](C)CN([C@@H](C)CO)C(=O)c2cc(N(C)C)ccc2O1`, the cytotoxicity call is “inactive”.
